Source: PubChem
Only some compounds are listed: those with a hit (about 2.6% of all), similar ones and a draw of the others.
GPR7 antagonist: GPR7 receptor antagonists, primary screen, cell-based, fluorescence, single concentration; inhibition, % at 4.4 µM; AID 1861, 2009; Neuropeptides B/W receptor type 1 (Homo sapiens), P48145; hit rate 1.1% among 290,000; GPR7-expressing cells, fluorescence antagonist assay; in the data active = inhibition above about 16%, passing the limit was not always enough;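 also: cells stimulated with the agonist NPW; 0% = agonist with vehicle and 100% = vehicle without agonist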
Target sequence (P48145 whole entry, looked up): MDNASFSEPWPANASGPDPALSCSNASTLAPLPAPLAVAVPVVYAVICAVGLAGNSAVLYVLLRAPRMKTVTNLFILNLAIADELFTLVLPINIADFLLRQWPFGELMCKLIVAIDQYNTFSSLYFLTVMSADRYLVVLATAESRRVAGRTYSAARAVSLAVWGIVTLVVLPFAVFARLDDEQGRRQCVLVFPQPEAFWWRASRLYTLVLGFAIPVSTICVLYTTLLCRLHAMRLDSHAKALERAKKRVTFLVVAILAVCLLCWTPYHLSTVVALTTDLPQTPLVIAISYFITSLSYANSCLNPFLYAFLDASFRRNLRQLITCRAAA
Ba/F3 V617F tox: reduced viability of JAK2V617F-dependent Ba/F3 cells, primary screen, JAK2V617F inhibitor project, cell-based, Ba/F3 EpoR-JAK2V617F, luminescence | ATP luminescence | inhibition, % at 5.6 µM | hit rate 1.1% among 220,000 | AID 1446, 2008;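 active = inhibition above the campaign mean plus 3 SD over all tested compounds, cut at about 24% in these data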;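 also: cytokine-independent growth of Ba/F3 cells driven by EpoR plus mutant JAK2; 0% = DMSO-treated cells and 100% = JAK inhibitor I control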
BaF3 parental: parental Ba/F3 cell viability inhibition, counter-screen for JAK2V617F inhibitor project, murine pro-B, CellTiter-Glo luminescence; CellTiter-Glo ATP luminescence; inhibition, % at 5.6 µM; hit rate 1.1% among 220,000; AID 1486, 2009;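 active = inhibition above a per-campaign cutoff, the mean inhibition of all tested compounds plus 3 SD, cut at about 27% in these data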;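 also: 0% = DMSO wells and 100% = JAK Inhibitor I control wells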
FID counter: compounds displacing fluorescent DNA intercalator, primary screen, artefact control for HCV NS3 helicase inhibitor project, biochemical, FID fluorescence | hit rate 0.17% among 290,000 | DNA fluorescent intercalator displacement | inhibition, % at 7.9 µM; in the data active = inhibition above about 37%;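 also: 0% = vehicle and 100% = reference compound; higher means more ethidium bromide displaced from hairpin DNA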
IEC-6 tox: cytotoxicity in IEC-6 intestinal epithelial cells, primary screen, cytotoxicity control for KLF5 inhibitor project, cell-based, luminescence | IEC-6 cytotoxicity, luminescence viability | inhibition, % at 5 µM | hit rate 0.78% among 290,000;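 also: 0% = plate median of test compound wells and 100% = cytotoxic reference compound wells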
KLF5 inhibitor: KLF5 expression inhibitors, primary screen, DLD-1 cells, luminescence | inhibition, % at 5 µM | AID 1700, 2009 | DLD-1 KLF5 promoter-luciferase reporter | hit rate 0.23% among 290,000;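 active = inhibition above a per-plate limit of that plate's mean compound inhibition plus 3 SD, cut at about 60% in these data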;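 also: 0% = DMSO wells and 100% = LY294002 at 200 µM; higher means less KLF5 promoter-driven luciferase light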
GPR7 antag conf: GPR7 receptor antagonists, confirmation, cell-based, fluorescence, single concentration; shares compounds with GPR7 antagonist; GPR7-expressing cells, calcium fluorescence antagonist mode; inhibition, % at 4.4 µM; hit rate 52% among 2,400; AID 1952, 2009; in the data active = inhibition above about 24%;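 also: stimulated with the GPR7 agonist NPW; 0% = agonist plus vehicle and 100% = vehicle alone without agonist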
MCHR1 antagonist: MCHR1 antagonists in cells, counter-screen for GPR7 antagonist project, cell-based, fluorescence, human; hit rate 62% among 2,400; shares compounds with GPR7 antagonist; inhibition, % at 4.4 µM; MCHR1-expressing cells, fluorescence antagonist assay;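 also: 0% = vehicle with agonist and 100% = vehicle without agonist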
* hit, by the source's call; x = no result shown; ! = not active in a repeat. Rule as the data show it, unless noted: active = inhibition above about 22%; inactive = the rest.

SMILES	GPR7 antagonist	Ba/F3 V617F tox	BaF3 parental	FID counter	IEC-6 tox	KLF5 inhibitor	GPR7 antag conf	MCHR1 antagonist
CN1CCN(C(=O)c2ccc3c(c2)S(=O)(=O)c2ccccc2C3=O)CC1	-1	-2	-3	8	10	-21	x	x
Cc1cc(NC(=O)COc2cccc([N+](=O)[O-])c2)no1	15	x	x	-6	-1	0	x	x
Cc1ccccc1CN(c1ccc(C(=O)N2CCc3ccccc3C2)cc1)S(C)(=O)=O	28*	0	4	-40	-6	3	52*	58*
C=CCc1cc(Cl)ccc1OCCOCCNC(C)CC (configuration not stated)	6	0	7	23	-1	-3	x	x
CC(C)c1ccc(NC(=O)C(c2ccc3c(c2)OCO3)N2CCCCC2)cc1 (configuration not stated)	24*	-1	4	35	-4	-20	14	40*
CNCCCC12CCC(c3ccccc31)c1ccccc12	28*!	3	7	15	13	-7	34*	29*
Cc1nn(-c2ccccc2)c(Cl)c1C(=O)NC1CCCCC1	1	-1	2	-24	1	-25	x	x
CC(C)(C)c1ccc(OCCNCc2ccccc2)cc1	4	x	x	27	8	-30	x	x
NC(=O)C1CCN(c2cc(Cl)ccc2[N+](=O)[O-])CC1	26*	0	0	-5	7	-26	-9	-10
CCc1cc2cc3c(cc2nc1SCC(=O)Nc1cc(OC)c(OC)cc1C(=O)O)OCO3	-5	0	9	-13	-5	-21	x	x
O=C(CSCc1ccc([N+](=O)[O-])cc1)NC1CCCCCC1	16	4	4	-8	-6	-1	x	x
Cc1ccc(NS(=O)(=O)c2sc3ccc(Cl)cc3c2C)cc1	-22	-3	2	-13	-2	-13	x	x
Cc1nc2cc(NC(=O)N(C)c3ccc4ccccc4c3)ccc2o1	32*	0	6	-12	-1	-12	11	26*
COc1ccc(CN2C(=O)c3ccccc3C2C(=O)NC2CCCCCC2)c(OC)c1 (configuration not stated)	33*	4	7	-41	-2	-8	21	34*
CCOc1cc(S(=O)(=O)N2CCN(Cc3ccccc3)CC2)ccc1Br	-12	0	5	-5	4	-12	x	x
O=C(N/N=C/c1ccco1)c1cc(=O)[nH]c2ccccc12	-3	2	10	-4	-12	-18	x	x
O=S(=O)(c1ccc(Cl)cc1)N1CCCc2ccccc21	-28	x	x	-14	2	-20	x	x
CS(=O)(=O)N(CC(O)Cn1c2ccccc2c2ccccc21)c1ccccc1 (configuration not stated)	28*	4	5	-21	7	1	35*	34*
Cc1ccc(NC(=O)COc2ccccc2CNC(C)(C)CC(C)(C)C)cc1	25*	1	8	17	-2	-54	35*	46*
COc1ccc(S(=O)(=O)NCCC(=O)Nc2ccc(C)cc2)cc1	-9	x	x	-10	3	-33	x	x
Cc1onc(C(=O)N2CCC(Cc3ccccc3)CC2)c1[N+](=O)[O-]	-10	x	x	-35	2	-27	x	x
Cc1ccc(C(=O)CC(=O)c2ccccc2)cc1	-22	x	x	-9	1	-144	x	x
CCC(=O)/C=C1/Sc2ccc(OC)cc2N1CC	8	0	2	1	-2	-4	x	x
O=C(CCn1ccc2ccccc21)Nc1ccc(N2CCOCC2)cc1	30*	-6	0	-8	-2	-7	-1	5
COc1ccccc1Nc1nc(-c2cccc(N3C(=O)c4ccccc4C3=O)c2)cs1	-1	0	4	1	7	-10	x	x
SMILES	GPR7 antagonist	Ba/F3 V617F tox	BaF3 parental	FID counter	IEC-6 tox	KLF5 inhibitor	GPR7 antag conf	MCHR1 antagonist
COc1cccc(CC(=O)N2CCCC(CO)(Cc3ccc(F)cc3F)C2)c1 (configuration not stated)	26*	x	x	-34	0	-33	-7	-9
O=C(NCCC1=CCCCC1)c1coc(=O)c(Br)c1	33*	8	0	-3	2	-3	14	24*
CCNC(=S)N(CCc1c(C)[nH]c2ccc(Cl)cc12)Cc1ccco1	24*	3	6	-7	15	3	10	76*
Cc1ccccc1NC(=O)CSCc1nc(N)nc(Nc2ccccc2C)n1	21*	-3	4	-17	-2	-38	-2	6
CCN(CC)S(=O)(=O)c1ccc(NC(=O)COc2nc3ccccc3nc2N2CCOCC2)cc1	24*	-8	2	-6	-2	-3	4	7
O=C(COc1ccc(F)cc1)N1CCc2ccccc2C1	28*	4	22	-7	2	-35	21	9
Cc1ccc2nc3c(nc2c1C)C(O)=C3O	-14	-3	2	-2	-4	-2	x	x
Cc1ccccc1OCCNc1cc(N2CC(C)NC(C)C2)ccc1[N+](=O)[O-] (configuration not stated)	39*	6	8	39*	13	-7	53*	67*
Cc1noc(C)c1COc1cccc(C(=O)Nc2ccc3c(c2)OCO3)c1	11	-3	1	-15	8	-32	x	x
Cc1ccc(S(=O)(=O)N(c2cccc(C(F)(F)F)c2)C2C=CS(=O)(=O)C2)cc1 (configuration not stated)	23*	-5	1	-17	-2	4	12	-5
CCCCCCN1Cc2ccccc2C1	-12	3	3	10	3	-22	x	x
CCc1ccc2[nH]c(=O)c(CN(CCCN3CCOCC3)C(=O)Nc3cccc(Cl)c3)cc2c1	-4	4	4	-1	6	16	x	x
O=C(NC1CCCCC1)N1CCNCC1	6	x	x	-3	4	-20	x	x
Cc1cc(C)cc(NC(=O)C2CCN(S(=O)(=O)c3ccc4c(c3)NC(=O)C(C)S4)CC2)c1 (configuration not stated)	30*	x	x	-37	-3	-13	25*	46*
Cc1ccc(C(=O)C2CCN(CC(=O)NC3CCCCC3)CC2)cc1	-1	-2	4	7	2	-13	x	x
COc1ccc(C(O)(CCN2CCCCC2)C2CCCCC2)cc1 (configuration not stated)	7	x	x	5	4	-22	x	x
CC(C)Oc1ccc(C2CC(=O)NC3=C2C(=O)CCC3)cc1 (configuration not stated)	-3	0	4	3	-1	-41	x	x
